An excerpt weighted towards active compounds, which were near 7.4% of everything screened.
SMN2 splice up – enhancers of SMN2 splice variant expression. HEK293 SMN2-luciferase splicing reporter, luminescence, 30-36 h. Potency, µM (highest dose often 46.1 µM), for inactives: at the highest dose activity change, positive = activation, hits mostly activators. 2.8% of 210,000 active. AID 1458; also: % of control where 0% means no effect; nearly all actives have a fitted effect of over 55% in size
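qHTS luciferase splicing reporter: luminescence rises when SMN2 exon 7 is included in transfected HEK293 cells. Compound exposure lasted 30-36 h at 37C, with 4.5 mM final sodium butyrate as control, followed by a ONE-Glo read.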
Rab9 prom act – Rab9 promoter activation; 2.8% of 320,000 active; Huh7 Rab9 promoter-luciferase reporter, luminescence, 24 h; AID 485297; Potency, µM (highest dose often 9.22 µM), for inactives: at the top dose activation, negative = inhibition, most hits filed as activators; also: % of control where 0% means no effect; nearly all actives have a fitted effect of over 60% in size
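Luminescence from Amplite-detected luciferase (10 minutes, ambient) reports Rab9 promoter activation. Before that, stable Rab9-luciferase Huh7 cells (1500/well, reduced-serum OP-MEM I plus 10% FBS) were exposed to compound for 24 hours at 37C.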
FLuc modulator – inhibits or activates purified firefly luciferase, miR-21 counter-screen; P08659; AID 588342; 6.9% of 360,000 active; purified FLuc, Km substrates, luminescence inhibition; Potency, µM (doses to about 57.5 µM), for the others: at the top dose activity change, negative = inhibition, usual class: inhibitors;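 also: plate controls were vehicle for no effect and reference inhibitor for full effect; nearly all actives have a fitted effect of over 55% in size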
Target sequence (P08659 whole entry, looked up): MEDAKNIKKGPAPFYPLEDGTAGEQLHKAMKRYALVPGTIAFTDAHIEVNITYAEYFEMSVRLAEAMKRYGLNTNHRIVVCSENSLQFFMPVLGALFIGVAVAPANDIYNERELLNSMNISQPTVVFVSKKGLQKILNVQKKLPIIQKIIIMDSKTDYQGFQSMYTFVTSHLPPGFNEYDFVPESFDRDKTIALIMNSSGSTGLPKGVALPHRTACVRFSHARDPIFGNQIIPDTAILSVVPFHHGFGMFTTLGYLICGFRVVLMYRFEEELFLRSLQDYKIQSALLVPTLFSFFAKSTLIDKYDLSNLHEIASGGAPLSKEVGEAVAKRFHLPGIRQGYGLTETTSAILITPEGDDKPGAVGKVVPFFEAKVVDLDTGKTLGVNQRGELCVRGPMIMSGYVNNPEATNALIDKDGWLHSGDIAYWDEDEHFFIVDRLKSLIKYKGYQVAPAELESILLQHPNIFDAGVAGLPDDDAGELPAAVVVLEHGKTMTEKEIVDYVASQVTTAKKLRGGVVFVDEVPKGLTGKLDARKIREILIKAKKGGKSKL
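Purified P. pyralis luciferase (10nM final) with 10uM D-luciferin and 10uM ATP (Km levels) in 50mM Tris acetate pH 7.5, 10mM Mg acetate, 0.01% Tween-20, 0.05% BSA; qHTS 6-point titration, ~60 µM downward; luminescence read.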
ELG1 genotox – inducers of genotoxicity in HEK293T ELG1-luciferase cells; AID 504466; 1.3% of 330,000 active; Potency, µM (series often up to 46 µM), inactives show at the top dose activity change, positive = activation, most hits filed as activators; HEK293T ELG1-luciferase reporter, luminescence, 16 h; also: % of control where 0% means no effect; nearly all actives have a fitted effect of over 60% in size
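Quantitative HTS format in 1536-well plates. HEK293T ELG1-luciferase reporter cells receive test compound and are incubated 16 hr at 37 °C, 5% CO2; ONE-Glo added, 30 min room temperature, then luminescence read.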
NPC1 promoter act – NPC1 promoter activation; Huh7 NPC1 promoter luciferase reporter, 24 h; Potency, µM (highest dose often 9.22 µM), inactives show at the highest dose activation, usual class: activators; 2.4% of 320,000 active; AID 485313; also: % of control where 0% means no effect; nearly all actives have a fitted effect of over 60% in size
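Luciferase expression driven by the NPC1 promoter was measured in stably transfected Huh7 cells after a 24 h compound incubation, using a luciferase reagent and a luminescence read.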
Numbers without * were called inactive; ? = inconclusive; . = not tested or not shown. Calls follow the shape of the dose curve; as a rule, active = well fitted curve in the direction sought with a large enough effect; inconclusive = small, poorly fitted or top-dose-only effect, or another doubt; inactive = no such curve, though single readings can be large; an effect the other way counts as inactive or inconclusive. Potency is read from the fitted curve at half-maximal effect.

SMILES	SMN2 splice up	Rab9 prom act	FLuc modulator	ELG1 genotox	NPC1 promoter act
CCc1cc(C(=O)NCc2ccccc2)no1	18.2%	.	-17.4%	.	.
COc1ccc(-c2nc3ccc(NS(C)(=O)=O)cc3o2)cc1	.	.	2.69µM*	.	.
COc1ccc(Cc2nc3c4cnn(-c5ccccc5Br)c4ncn3n2)cc1	6.1%	.	-4.3%	.	.
O=C(C[n+]1cc(-c2ccc(F)cc2)n2c1CCC2)N1c2ccccc2Sc2ccccc21	76.2%	2.82µM*	2.39µM*	?	?
Cc1ccc(Nc2cc(C)nc(-c3ccccc3O)n2)cc1	-14.4%	18.1%	23.9µM*	?	14.3%
Oc1c(Br)cc(C=Nc2ccc3nc(-c4ccccc4)[nH]c3c2)c(O)c1Br	.	2.82µM*	10.7µM*	1.3%	?
O=C1C=C(Nc2ccccc2)C(=O)c2ccccc21	12.6µM*	1µM*	3.38µM*	7.1%	1.78µM*
Cc1ccc(C)c(N2CCN(c3ncnc4c3cnn4-c3ccccc3)CC2)c1	-17.8%	0.1%	-5.2%	-1.8%	2.3%
CCCCOc1cccc(-c2cc(C(=O)NNC(=S)NCC)c3ccccc3n2)c1	20.6%	15.6%	1.51µM*	?	7.2%
COc1ccc(NC(=O)/C=C/c2ccc(Cl)cc2)cc1	11.2µM*	2.51µM*	.	.	2.06µM*
CC1CCN(S(=O)(=O)c2cc(C(=O)NCc3ccc(F)cc3)n(C)c2)CC1	.	.	-4.0%	.	.
COc1ccc(-c2cc(C(=O)Nc3sc4c(c3C#N)CCCC4)c3ccccc3n2)cc1	-15.7%	0.3%	15.1µM*	-2.4%	-1.5%
COc1cc(Cl)c(C)cc1NC(=O)CSc1ncc(S(=O)(=O)c2ccc(C(C)(C)C)cc2)c(=O)[nH]1	6.3%	.	?	.	.
CCc1ccc(NC(=O)c2ccc3c(=O)n4c(nc3c2)CCCCC4)cc1	.	-0.4%	16.9µM*	-7.5%	19.4%
Cc1ccc(C2CN(CCC(N)=O)C(=O)CO2)cc1 (configuration not stated)	.	-1.1%	-0.4%	4.0%	-4.6%
CCc1ccc(NC(=O)c2[nH]c(C)c(C(C)=O)c2C)cc1	.	1.58µM*	12µM*	?	1.58µM*
O=C(Cn1nnc(-c2ccccc2)n1)NNC(=O)c1ccco1	.	-3.8%	0.4%	2.4%	-12.9%
Cc1cc(C)cc(NC(=O)Nc2ccc(N3CCCCC3)cc2)c1	.	3.98µM*	2.69µM*	?	3.55µM*
O=C(NNC(=S)Nc1cccc(Cl)c1)c1ccccc1	.	23.1%	?	6.5%	?
Cc1cccc(SCC(=O)Nc2ccc3c(c2)OCCO3)c1	.	3.98µM*	?	-0.8%	2µM*
COc1ccc(CSc2nc3ccccc3[nH]2)cc1	?	0.501µM*	1.51µM*	?	0.398µM*
COc1ccc(CCC(=O)Nc2cnc3ccccc3c2)cc1	.	-3.0%	?	2.4%	-0.4%
Cc1cc2nn(-c3ccc(F)cc3)nc2cc1N	.	3.16µM*	0.757µM*	1.64µM*	2.51µM*
COc1ccc2oc(C(=O)OCC(=O)N3CCCC3=O)c(C)c2c1	.	-2.4%	?	10.7%	0.9%
CC1=CCC(C(=O)O)C(C(=O)Nc2ccc(-c3nc4ccc(C)cc4s3)cc2)C1 (configuration not stated)	.	22.5%	3.38µM*	5.17µM*	?
SMILES	SMN2 splice up	Rab9 prom act	FLuc modulator	ELG1 genotox	NPC1 promoter act
O=C(Cc1csc(NC(=O)Nc2cccc(Cl)c2)n1)NCc1ccccn1	.	?	2.69µM*	2.4%	22.4%
CC(=O)C1CCCN(C(=O)c2ccc3oc(CCc4ccccc4)nc3c2)C1 (configuration not stated)	.	2.51µM*	?	?	?
CCc1ccc(NC(=O)CCC(=O)c2ccc(C)cc2)cc1	.	-1.6%	-3.2%	-2.1%	-1.6%
O=C(/C=C/c1cccc([N+](=O)[O-])c1)Nc1cccc(NC(=O)c2ccco2)c1	-1.3%	7.3%	19µM*	-5.0%	1.8%
CC(=O)c1ccc(NC(=O)CCc2c(C)nn(-c3ccc(N4CCCCC4)nn3)c2C)cc1	.	.	8.49µM*	.	.
N/C(CS(=O)(=O)c1ccccn1)=N\OC(=O)c1ccc(Cl)cc1	.	-2.7%	-12.9%	8.8%	2.4%
